Assay outcomes (PubChem BioAssay)
Only a selection was taken, and hits are over-represented in it overall.
Tgondii IFNg: blocks Toxoplasma gondii growth in the presence of IFN-gamma. Toxoplasma gondii growth in IFN-gamma-treated host cells; hits give low values. activity change, negative = inhibition, % (test concentration not listed). hit rate 3.8% among 69,000; in the data active = activity change below about -70%, passing the limit was not always enough;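 also: host cells are HeLa cells infected with Toxoplasma gondii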
An asterisk follows results filed as active; ! = not active in a repeat.

Results for OC(CNCc1ccccc1)Cn1c2ccc(Cl)cc2c2cc(Cl)ccc21 (stereo not given) ?
Tgondii IFNg: -91*

What do the screens show for `O=C(CC(Sc1ccc(Cl)cc1)c1ccc(Cl)cc1)c1ccccc1` (stereo not given)?
Tgondii IFNg: -112*

Results for CC(=O)N1CCCC1C(=O)N1CC(C(=O)O)C1 (stereo not given) ?
Tgondii IFNg: 59

How did C[C@@H]1CC[C@]2(C(=O)O)CC[C@]3(C)C(=CCC4[C@@]5(C)CC[C@H](O)C(C)(C)C5CC[C@]43C)C2[C@H]1C (stereo not given in full) do in these assays?
Tgondii IFNg: 10

What do the screens show for `COc1ccc(-c2nc3c(s2)CN(S(=O)(=O)c2ccc(F)cc2F)CC3)cc1`?
Tgondii IFNg: -95*

Results for Cc1nnc(-c2ccc(C(=O)O)cc2)o1 ?
Tgondii IFNg: -8

How did CCCNC(=O)c1nc(Nc2ccc(F)cc2)c2ccccc2n1 do in these assays?
Tgondii IFNg: -33

Results for N/C(Cc1ccc(Cl)cc1Cl)=N\OC(=O)c1ccc(Br)o1 ?
Tgondii IFNg: -86*

How did CCSc1nc(Cc2n[nH]c(Cc3ccccc3)n2)cs1 do in these assays?
Tgondii IFNg: 3

Results for Cc1ccc(-n2ncc3c(-n4nc(C)cc4NC(=O)CCC4CCCC4)ncnc32)c(C)c1 ?
Tgondii IFNg: -31

Results for O=C(NC1CC1)[C@H]1C[C@@H]2OCC[C@@H]2N(C(=O)c2cccs2)C1 ?
Tgondii IFNg: -6

How did CC(C)CCN1C(=O)C2(NCCc3c2[nH]c2ccc(F)cc32)c2ccccc21 (stereo not given) do in these assays?
Tgondii IFNg: 141

What do the screens show for `CN1C(=O)c2cc(NC(=O)c3cccc(F)c3)ccc2OC[C@@H]2O[C@H](CC(=O)NCC3CCCCC3)CC[C@@H]21`?
Tgondii IFNg: -23

Results for COc1ccc(-c2nc3c(s2)CN(C(=O)Nc2ccc(C)cc2C)CC3)cc1 ?
Tgondii IFNg: 53

What do the screens show for `COc1ccc(-c2ccc3[nH]nc(N)c3c2)cn1`?
Tgondii IFNg: -73*

How did CCc1cccc(NC(=O)c2cncc(NS(=O)(=O)c3ccc(C)cc3C)c2)c1 do in these assays?
Tgondii IFNg: 14

Results for O=C(c1cc2ccccc2[nH]1)N1CCC(c2[nH]ncc2Cc2ccccc2)CC1 ?
Tgondii IFNg: -12

What do the screens show for `CSc1nn(-c2c(Cl)cc(C(F)(F)F)cc2Cl)c(N)c1C#N`?
Tgondii IFNg: -101*

How did Cc1ccccc1N=C1SC(C)CN1C(=O)Nc1ccc(Cl)c(Cl)c1 (stereo not given) do in these assays?
Tgondii IFNg: -24

How did CN(Cc1nc2ccccc2n1C)C(=O)[C@H]1Cc2ccccc2CN1 do in these assays?
Tgondii IFNg: 38

Results for Cc1ccc(C)c(NC(=O)CN2C(=O)CCc3cc(S(=O)(=O)N4CCCCC4C)ccc32)c1 (stereo not given) ?
Tgondii IFNg: 21

Results for COc1ccc(-c2nc(Nc3cc(F)ccc3F)c3ccccc3n2)cc1 ?
Tgondii IFNg: 5

Results for COc1ccccc1-c1ccc(N2CCC(O)(c3cccnc3)CC2)nn1 ?
Tgondii IFNg: 24

What do the screens show for `c1ccc(CN2CCNCC(Cc3cnccn3)C2)cc1` (stereo not given)?
Tgondii IFNg: -16

Results for CC1(C)CC2(CCCN(Cc3nc4c(c(=O)[nH]3)C3(CCCCC3)Cc3ccccc3-4)C2)CCO1 (stereo not given) ?
Tgondii IFNg: -85*

What do the screens show for `Cc1cc(C)cc(N2CCN(Cc3ccc(-c4ccn[nH]4)o3)CC2=O)c1`?
Tgondii IFNg: 4

What do the screens show for `CCN1CCC2(CC1)OC(=O)C(C)=C2C(=O)Nc1ccc(C)c(Cl)c1`?
Tgondii IFNg: 9

What do the screens show for `O=C1Cc2cc(Cl)ccc2N1`?
Tgondii IFNg: 10

How did CC(C)c1cc(C(=O)NCc2cc(-c3ccco3)on2)n(C)n1 do in these assays?
Tgondii IFNg: 3

How did Cc1cccc(C)c1Oc1ncccc1CNC(=O)c1nc[nH]c1C do in these assays?
Tgondii IFNg: -5

What do the screens show for `O=C(c1n[nH]c2c1CCCC2)N1CCC(c2[nH]ncc2-c2ccccc2)CC1`?
Tgondii IFNg: -49

What do the screens show for `COc1cccc(OC(C)C(=O)NCc2cccc(-c3nn(C)cc3-c3ccncc3)c2)c1` (stereo not given)?
Tgondii IFNg: -114*

What do the screens show for `CCn1nc(C(C)C)cc1-c1n[nH]c(CCc2ccccc2)n1`?
Tgondii IFNg: -28

What do the screens show for `Cc1cc(C(=O)Nc2ccc3c(c2)C(=O)N(C)[C@@H]2CC[C@H](CC(=O)NCc4ccc(-c5ccccc5)cc4)O[C@@H]2CO3)no1`?
Tgondii IFNg: -87*

What do the screens show for `COc1cccc(-n2c(=O)c(C(=O)NC3CCCCCC3)c(O)c3cccnc32)c1`?
Tgondii IFNg: -113*

Results for CC(C)Nc1ncnc2c1c(C(=O)NCCN(C)C)c1ccccn12 ?
Tgondii IFNg: -61

Results for COc1ccc(C2c3[nH]c4ccccc4c3CCN2C(=O)Cc2cccs2)cc1 (stereo not given) ?
Tgondii IFNg: 229

How did Cc1ccc(C)c(-c2coc(-c3ccc(NC(=O)Nc4ccccc4)cc3)n2)c1 do in these assays?
Tgondii IFNg: 1

Results for CN(C)S(=O)(=O)c1ccc2c(c1)cc(C(=O)NC1CCCCCC1)n2Cc1ccncc1 ?
Tgondii IFNg: 51

Results for CC(=O)N(C)C1CCN(Cc2nc(-c3cccc(C(F)(F)F)c3)oc2C)C1 (stereo not given) ?
Tgondii IFNg: 0

What do the screens show for `O=C1N(Cc2ccccn2)C(=O)C2(CCN(Cc3ccoc3)CC2)N1Cc1ccccc1`?
Tgondii IFNg: 11

Results for O=S(=O)(c1ccc(Cl)cc1)N1CCC(n2nnc3cc(F)ccc32)CC1 ?
Tgondii IFNg: -18

What do the screens show for `CCN1C(=O)CCc2cc(NC(=O)c3ccc(C)s3)ccc21`?
Tgondii IFNg: -57

What do the screens show for `COc1cccc(CN(C(=O)c2ccc(C)cc2)C2(C(=O)NCc3ccccc3)CCN(C(C)=O)CC2)c1OC`?
Tgondii IFNg: -93*

Results for CCOc1ccccc1N(Cc1nc(-c2cccc(C)c2)oc1C)S(=O)(=O)c1cccs1 ?
Tgondii IFNg: -57

Results for Cc1ccc(S(=O)(=O)N(C)c2cncc(C(=O)N3CCCCCC3)c2)cc1 ?
Tgondii IFNg: -11

Results for CC(C)CN1C(=O)CCc2cc(NC(=O)CCc3ccccc3)ccc21 ?
Tgondii IFNg: -98*

What do the screens show for `FC(F)(F)c1cc(Sc2cc(C(F)(F)F)nc3ccccc23)c2ccccc2n1`?
Tgondii IFNg: -11

What do the screens show for `Cn1c(-c2ccc(Cl)cc2)cs/c1=N\C(=S)NCCc1ccccc1`?
Tgondii IFNg: -57

What do the screens show for `Cc1ccc(C2(O)CCN(C(=O)CC3C(=O)Nc4ccc(C)cc43)CC2)nc1` (stereo not given)?
Tgondii IFNg: 0

What do the screens show for `COc1c(O[C@@H]2O[C@H](CO)[C@@H](O)[C@H](O)[C@H]2O)cc2c(c1OC)-c1ccc(SC)c(=O)cc1[C@@H](NC(C)=O)CC2`?
Tgondii IFNg: 12

Results for CCn1c(SCc2nc(-c3cccc(C)c3)oc2C)nc2c(=O)[nH]cnc21 ?
Tgondii IFNg: 93

How did Cc1ccc(-c2ccc(=O)[nH]n2)cc1-n1cnnc1 do in these assays?
Tgondii IFNg: 8

How did C[C@H]1C[C@H]2CN(C(=O)c3ccc4c(c3)OCO4)C[C@H]2O1 do in these assays?
Tgondii IFNg: 24

What do the screens show for `CC(C)Cc1noc(CNC(=O)C(C)N2C(=O)c3cccc4cccc2c34)n1` (stereo not given)?
Tgondii IFNg: 1

What do the screens show for `Cc1nc(N)sc1-c1ccnc(Nc2ccc(N3CCOCC3)cc2)n1`?
Tgondii IFNg: -79*
